Measurements published in PubChem BioAssay (Tox21).
Several values for one entry are separate records, joined by “and”; a condition that tells them apart may be missing. Equal entries are not always repeated. Inconclusive results are not listed. Entries that show only a call come without a potency. A structure can be active in one record and inactive in another. Activity calls are given as the source filed them. Calls follow the shape of the dose curve; as a rule, active = well fitted activation curve with a large enough effect in the repeat runs; inconclusive = weak or mixed curves; inactive = flat fitted curve, though single readings scatter.

test: A CellTox Green Cytotoxicity Assay to monitor cytotoxicity in HepG2 cells - 16 hour (AID 1224876); conditions: CellTox Green fluorescence; series mostly up to 76.8 µM; also: nearly all actives have a fitted effect of over 45% in size
From the text: National Center for Advancing Translational Sciences [NCATS]
NIH Chemical Genomics Center [NCGC]
U.S. Environmental Protection Agency [EPA]
National Institutes of Environmental Health Sciences [NIEHS]
National Toxicology Program [NTP]
Cell-based models are critical for drug discovery. Determining the natural cytotoxic effects resulting from test compounds is an essential research activity. A CellTox Green Cytotoxicity Assay to monitor cytotoxicity in real time of continues cell culture during 40 hours of the compound treatment was used to screen Tox21 10K library compounds in HepG2 cells. CellTox Green Cytotoxicity Assay is a nonlytic, homogeneous, biofluorescent method to measure cytotoxicity in cell culture after experimental manipulation. The assay system uses a proprietary asymmetric cyanine dye that is excluded from viable cells but preferentially stains the dead cell's DNA. […] Viable cells produce no appreciable increases in fluorescence. Therefore, the fluorescence signal produced by the binding interaction with dead cell DNA is proportional to cytotoxicity.
The mixture of HepG2 cell suspension and reagents were dispensed at 600cells/6 ul/well in 1536-well tissue culture treated black solid bottom plates using a Multidrop dispenser. After the assay plates were incubated at a 37 C/5% CO2 incubator for 5 hours, 23 nL of compounds dissolved in DMSO, positive and negative controls was transferred to the assay plate by a pintool work station. The plates were incubated at 37 C for 40 hours. The fluorescence intensity were measured at 0h, 8h, 16h, 24h, 32h and 40h time points using ViewLux plate reader during compound treatment.
Potency is read from the fitted curve at half-maximal effect.

Row | SMILES | Potency | cytotoxicity increase
1 | COC(=O)[C@@H](N)Cc1ccc(O)c(O)c1 | inactive | 
2 | CC1=CC(C)C(C=O)CC1 (stereo not given) | inactive | 
3 | NS(=O)(=O)c1ccc(C(=O)O)cc1 | inactive | 
4 | Cc1c(NC(C)C)c(=O)n(-c2ccccc2)n1C | inactive | 
5 | CCOC(=O)c1ccc(C)cc1 | inactive | 
6 | COc1ccc2c(c1)CCCC2=O | inactive | 
7 | CCCCCOC(=O)CCCCC | inactive | 
8 | CN1N=C(C(N)=O)CCC1=O | inactive | 
9 | O=c1n(CCO)c(=O)n(CCO)c(=O)n1CCO | inactive and 38.9 µM (active) | 
10 | N=C(N)c1ccc(OCCCOc2ccc(C(=N)N)cc2)cc1 | inactive | 
11 | CCC(C)S (stereo not given) |  | 0.507% [at 2.72 µM] (inactive)
12 | CC(=O)N(CC(O)CO)c1c(I)c(C(=O)NCCO)c(I)c(C(=O)NCC(O)CO)c1I (stereo not given) | inactive | 
13 | NC(CSCC(=O)O)C(=O)O (stereo not given) | inactive | 
14 | N#Cc1ccc(C2CCCc3cncn32)cc1 (stereo not given) | inactive | 
15 | CCn1nc(C(=O)O)c(=O)c2cc3c(cc21)OCO3 | inactive | 
16 | CCCCC/C=C\CCC=O | inactive | 
17 | CCN(CC)CCOCCOC(=O)C1(c2ccccc2)CCCC1 | inactive | 
18 | NC(=O)COCCN1CCN(C(c2ccccc2)c2ccc(Cl)cc2)CC1 (stereo not given) | inactive | 
19 | CC(=O)OCC(CCn1cnc2cnc(N)nc21)COC(C)=O | inactive | 
20 | CC(C)NCCCC1(C(N)=O)c2ccccc2-c2ccccc21 | inactive | 

Row | SMILES | Potency | cytotoxicity increase
21 | CC(C)(O)C(=O)c1ccccc1 | inactive | 
22 | CS(=O)(=O)O | inactive | 
23 | CC(=O)Nc1ccc(S(N)(=O)=O)cc1 | inactive | 
24 | COC(=O)NN | inactive | 
25 | Oc1ccc(C2CNCCc3c2cc(O)c(O)c3Cl)cc1 (stereo not given) | inactive | 
26 | NC(=O)Nc1ccccc1 | inactive | 
27 | Cn1c(N)c(N=O)c(=O)n(C)c1=O | inactive | 
28 | COC(C)(C)CCCC(C)CC=O (stereo not given) | inactive | 
29 | FC(F)OC(Cl)C(F)(F)F (stereo not given) | inactive | 
30 | CCOC(=O)c1cccc(N)c1 | inactive | 
31 | Nc1c[n+](N2CCOCC2)no1 | inactive | 
32 | CCc1nccnc1CC |  | 1.53% [at 15.8 µM] (inactive)
33 | Nc1c2c(nc3ccccc13)CCCC2O (stereo not given) | inactive | 
34 | C[C@H](NC(CCc1ccccc1)C(=O)O)C(=O)N1CCC[C@H]1C(=O)O (stereo not given in full) | inactive | 
35 | ClC(Cl)(Br)Br | inactive | 
36 | CCCCCCCCCCCCCC=O |  | 1.97% [at 6.97 µM] (inactive)
37 | CC(C(=O)O)c1ccc(CC2CCCC2=O)cc1 (stereo not given) | inactive | 
38 | O=C(c1ccccc1)C1CCCCC1 | 43.6 µM (active) | 
39 | C=C(C)C(=O)OCCCCCCCC(C)C | inactive | 
40 | CC(C)(CC(=O)O)C(=O)O | inactive | 
